High-throughput results as filed in PubChem.
Rows were chosen to be rich in hits. Some 1.8% of all compounds tested hit in one or more screens of this group.
MEP2-GFP yeast = modulators of MEP2-GFP levels in yeast, primary screen, S. cerevisiae, multiplex flow cytometry, MLPCN library | S. cerevisiae MEP2-GFP strain, 3 h; 100% = DMSO control level | GFP response vs DMSO, % at 10 µM | 0.51% of 330,000 active;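 active = GFP response versus DMSO above a set limit, roughly screen mean plus 3 SD, cut at about 180% in these data; inconclusive = fewer than 70 cells counted for a yeast strain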;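 note: median GFP fluorescence of the barcode-gated MEP2-GFP cells per well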
RPL19A-GFP yeast = RPL19A-GFP expression modulators in yeast, primary screen, cell-based, S. cerevisiae, multiplex flow cytometry, MLPCN; S. cerevisiae RPL19A-GFP strain, 3 h; hits give low values; percent response vs DMSO, % at 10 µM; 0.3% of 330,000 active; AID 2025, 2009;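 active = percent response vs DMSO below 50%; inconclusive = fewer than 70 events counted for the yeast strain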;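 note: median channel GFP fluorescence of the barcoded RPL19A-GFP strain; ratio of sample median GFP to plate DMSO average so 100% = DMSO; lower means less RPL19A-GFP as with rapamycin TOR inhibition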
LAP4 TOR yeast = modulators of LAP4-GFP expression in yeast, primary screen, S. cerevisiae, multiplex flow cytometry, MLPCN library; 3 h; median GFP as percent of DMSO wells; GFP response vs DMSO, % at 10 µM; 0.34% of 320,000 active;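 active = GFP response vs DMSO above a set limit, about the screen mean plus 3 SD, cut at about 150% in these data; inconclusive = under 70 cell events counted for the yeast strain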
AGP1-GFP MLPCN = modulators of AGP1-GFP expression in yeast TOR pathway, primary screen, cell-based, multiplex flow cytometry, S. cerevisiae, MLPCN library; 3 h; GFP as percent of DMSO wells; GFP response vs DMSO, % at 10 µM; 0.02% of 320,000 active; AID 2066, 2009;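 active = GFP response relative to DMSO above a set limit, near screen average plus 3 SD, cut at about 150% in these data; inconclusive = fewer than 70 cells counted for the yeast strain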;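 note: median GFP channel fluorescence of the gated AGP1 strain per well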
CIT2-GFP yeast = modulators of CIT2-GFP expression in yeast, primary screen, S. cerevisiae, GFP fusion, multiplex flow cytometry, MLPCN library | 0.065% of 320,000 active | S. cerevisiae CIT2-GFP strain, 3 h; 100 means same as DMSO wells | GFP response vs DMSO, % at 10 µM | AID 2029, 2009;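 active = GFP response relative to DMSO above a set limit, near the screen mean plus 3 SD, cut at about 150% in these data; inconclusive = Fewer than 70 cells measured for a yeast strain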;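 note: ratio of well median GFP fluorescence to mean of DMSO wells on the plate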
Myeloid diff 2 = induction of myeloid progenitor differentiation, primary screen, cell-based, flow cytometry, MLPCN library | ER-HoxA9 myeloid progenitors, lysozyme-GFP differentiation | calls only at 10 µM | 1% of 360,000 active;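 active = normalized GFP-positive differentiation at or above the plate's own cutoff, the solvent-only control mean plus 3 SD; inconclusive = no clear call, values can overlap the other calls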;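 note: cells exposed to compound for four days before flow analysis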
An asterisk follows results filed as active; i = inactive; ? = inconclusive; . = no result shown; + = active, no number; [ ] = remark or other dose.

SMILES	MEP2-GFP yeast	RPL19A-GFP yeast	LAP4 TOR yeast	AGP1-GFP MLPCN	CIT2-GFP yeast	Myeloid diff 2
CCCNC(=O)COC(=O)c1ccc(S(=O)(=O)N2CCCC2)cc1	264*	114	240*	119	193*	i
CCCC(=O)NCC(c1cccs1)S(=O)(=O)c1ccc(Cl)cc1 (configuration not stated)	90	95	89	103	100	+
O=C(COC(=O)CSc1ccc(Cl)cc1)Nc1ccccc1	101	97	95	99	99	i
O=C(NC(=S)Nc1cc(C(F)(F)F)ccc1Cl)c1ccccc1	100	98	92	95	96	.
O=S(=O)(c1ccc(Cl)nc1)N1CCc2ccccc21	93	97	118	101	90	i
Cc1ccc(CC(=O)Nc2nncs2)cc1	102	97	91	103	.	i
COc1cccc(N2CCc3c(C)nc4ccc(Cl)cc4c32)c1	99	106	89	98	92	?
Cc1cccc(Sc2c(C=O)c3ccccc3n2C)c1	228*[may fluoresce violet]	65	55	?	?	.
CC1CCCC(C)N1C(=O)Cn1c(SCC(=O)Nc2ccc3c(c2)OCO3)nc2ccccc21 (configuration not stated)	114	102	107	115	109	i
CC1CCc2nc(N)c(C#N)c(-c3cccnc3)c2C1 (configuration not stated)	96	100	108	99	104	i
O=C(CCN1C(=O)c2ccccc2C1=O)NC1=NCCS1	101	96	107	.	102	i
C=CCN1C(=O)/C(=C2/Sc3ccccc3N2CC)SC1=S	108	104	96	100	100	i
O=C(/C=C/c1ccco1)NC(=S)Nc1cccc([N+](=O)[O-])c1	101	100	104	88	78	i
CCOC(=O)C(=CNNc1cccc(Cl)c1)C(=O)OCC	98	98	154*	103	105	i
COC(=O)C1=C(C)NC2=C(C(=O)CC(c3cccs3)C2)C1c1ccsc1 (configuration not stated)	98	98	80	107	91	i
COc1ccc(OC)c2c1C(=O)C(Cl)=C(Cl)C2=O	291*[may fluoresce violet]	44*[may fluoresce violet]	150	14	?	?
O=C(Nc1ccc([N+](=O)[O-])cc1)c1ccccc1F	103	106	91	97	99	i
CCOc1ccc(S(=O)(=O)NC(C)C(=O)NCc2ccncc2)cc1 (configuration not stated)	104	102	94	109	105	i
CCOc1ccc2nc(NCCNC(=O)CC)c(C#N)cc2c1	84	85	87	84	80	+
Cc1oc(-c2ccc(Cl)cc2)nc1CN1CCCC(C(=O)NC2CC2)C1 (configuration not stated)	102	95	97	100	110	i
CCn1c(C)nc2c(C)[n+](CC(=O)c3ccc(Br)cc3)ccc21	106	106	96	104	110	i
COc1cccc(CNc2ccc(S(N)(=O)=O)cc2)c1OCc1ccccc1F	101	101	97	97	97	i
COC(=O)Nc1ccc2c(c1)N(C(=O)CCCl)c1ccccc1S2	109	98	100	92	97	+
Oc1c(Br)cc(Br)cc1C=NCc1ccccc1	97	101	151*	93	80	i
S=c1[nH]nc(C2CCCCC2)n1/N=C/C(Cl)=C\c1ccccc1	101	101	101	100	95	+
SMILES	MEP2-GFP yeast	RPL19A-GFP yeast	LAP4 TOR yeast	AGP1-GFP MLPCN	CIT2-GFP yeast	Myeloid diff 2
COc1ccc(NC(=O)Nc2nnc(C(C)(C)C)s2)cc1	100	101	115	109	98	?
C=CCNc1nc(NCCOC)c2sc(-c3ccccc3)cc2n1	.	.	.	.	.	i
CC1(C)CC(=O)C(C#N)=C(NCCCO)C1	106	96	91	93	100	i
CCOc1ccccc1C(=O)N1c2ccccc2Sc2ccccc21	233*[may fluoresce violet]	.	82	25	?	i
O=[N+]([O-])c1ccc(C2=NN(c3ccccc3)C(c3ccco3)C2)cc1 (configuration not stated)	.	.	.	.	.	+
C[C@H](NC(=O)c1ccc2c(c1)OCO2)c1nnc2ccccn12	89	88	86	91	84	i
COc1cc(/C=C2/SC(=S)N(Cc3ccccc3)C2=O)ccc1O	109	111	94	101	109	+
CCCCCCN1C[C@H](O)[C@@H](n2cc(C3CC3)nn2)C[C@@H]1c1ccc(OC)cc1	.	.	.	.	.	+
CCOC(=O)C1=C(C)c2ccccc2OC1(C(=O)OCC)C(C)C (configuration not stated)	.	.	.	.	.	i
COC(=O)[C@H]1[C@H]2C[C@@H]3c4[nH]c5cc(OC)ccc5c4CCN3C[C@H]2C[C@@H](OC(=O)c2ccc(N)cc2)[C@@H]1OC	101	109	113	94	104	+
COCC(=O)NCCc1ccc(S(N)(=O)=O)cc1	98	96	102	102	93	+
CC1(C(=O)NS(=O)(=O)c2cccc(F)c2)CCN1C(=O)c1ccccc1 (configuration not stated)	.	.	.	.	.	i
Cc1cc(O)c2c(c1O)C(=O)[C@]13C(=C2O)C(=O)[C@@H]2[C@@H](O)[C@H]1[C@@H]1[C@H](O)[C@H]3C(=O)C3=C(O)c4c(O)cc(C)c(O)c4C(=O)[C@]312	111	95	111	100	106	+
NC(=O)c1ccc(NC(=O)COC(=O)C2CCN(S(=O)(=O)c3cccs3)CC2)cc1	92	94	92	96	92	i
C=CCNc1nc(N)c([N+](=O)[O-])c(Nc2cccc(Cl)c2)n1	105	100	107	102	106	i
COc1ccsc1C(=O)NCCN1CCOCC1	109	94	108	123	168*[may fluoresce green]	i
O=C(O)c1ccccc1NC(=O)c1ccccc1Nc1ccccc1	99	104	90	106	109	+
COc1cccc(NC(=O)CN(C)C(=O)c2cc3c(s2)CCC3)c1	97	96	103	104	96	.
NC(=O)c1ccsc1NC(=O)COC(=O)C1CCCN1C(=O)c1cccs1 (configuration not stated)	100	91	103	117	101	.
Clc1ccc(SCc2cc(-c3ccccc3)on2)cc1	218*[may fluoresce violet]	53	83	?	?	i
CC(=O)Nc1cccc(-c2ccnc3c2CC(C)(C(=O)NCCC(F)(F)F)O3)c1 (configuration not stated)	.	.	.	.	.	+
